From PubChem BioAssay (EPA / NIEHS)
The source made the active and inactive calls. How the source made its calls: active means hit-call score of the fitted dose curve at least 0.9, where 1 is the maximum; inactive means score below 0.9.

These molecules were tested on Cytochrome P450 (CYP24A1), CYP24A1 (gene 1591) (assay: LTEA_HepaRG_CYP24A1: Life Technologies and Expression Analysis (LTEA) Assay for Cytochrome P450 (CYP24A1) using HepaRG (AID 2283478)). Conditions: mRNA level, 48 h; actives raise or lower the signal.
Experimental: LTEA_HepaRG is a cell based, multiplexed-readout assay that uses HepaRG, a human liver cell line, with measurements taken at 48 hours after chemical dosing on a 96-well plate.LTEA_HepaRG_CYP24A1 is one of 102 assay component(s) measured in the LTEA HepaRG cell culture assay. It is a marker of NR mediated metabolism.Data from the assay component LTEA_HepaRG_CYP24A1 was analyzed into 1 endpoint. This assay endpoint, LTEA_HepaRG_CYP24A1, was analyzed with bidirectional fitting relative to DMSO as the negative control and baseline of activity. Using a type of inducible reporter, measures of mRNA induction for gain or loss-of-signal activity can be used to understand regulation of transcription factor activity. To generalize the intended target to other relatable targets, this assay endpoint is annotated to the cyp intended target family, where the subfamily is xenobiotic metabolism.
A total of 1060 chemcials from the ToxCast library were tested in eight-point concentration-response experiments. Cell culture and cytotoxicity assays were conducted at Thermo Fisher Scientific's Custom Services facility (Madison, WI). A single lot of human HepaRG cells (Thermo Fisher Scientific, Frederick, MD) was used for the cell culture experiments. 96-well format collagen type I coated plates of human HepaRG cells were prepared using established methods. Briefly, cryopreserved HepaRG cells were thawed, plated at a density of approximately 100,000 cells/well in HepaRG Thaw, Plate, and General Purpose media (HPRG770, Thermo Fisher Scientific), and incubated for 48 hours. 0.5% DMSO was selected as vehicle control to balance the requisite need of DMSO in HepaRG cultures to maintain differentiation (for example, baseline metabolism, proportions of hepatocytes vs. cholangiocytes), while enabling further hepatic receptor pathway activation (for example, PXR and CAR) in response to chemical exposure. 48 hours after plating, the culture medium was replaced with HepaRG Serum-Free Incudtion Media. Cells were exposed to each test chemical in duplicate and maintained in CO2 incubators for another 48 hours. Chemical plates were thawed to room temperature and 200x concentrations of treatment groups were prepared. 8-point conentration-reponse curves were made with the highest exposure at 100 uM, followed by half-log dilutions, all in 0.5% DMSO. Each test plate contained variouse controls, induction positive controls (1mM phenobarbital), cytotoxicity positive controls ([…] aflatoxin B1), vehicle controls (0.5% DMSO), and total lysis controls (0.5% DMSO). Cell morphology images were taken using an Essen IncuCyte FLR automated microscope, with six 96-well plates imaged in about 24 minutes. Images were captured and exported and JPEG files. Spent culture media was transfered to black-well plates for the LDH assay, and remaining media was sorted at -80 C for later use. Cells were treated with RLT buffer and frozen until shipped for gene expression analysis. Total RNA was isolated from the cell suspension in 75 uL of Buffer RLT (Qiagen, Germantown, MD 20874) by Quintiles/Expression Analysis (Durham, NC) using a custom isolation procedure. Total RNA from each plate well was transferred to a preamplification plate. Fluidigm's 96.96 Dynamic ArrayTM (Fluidigm, Amsterdam, the Netherlands) technology was used for gene expression analyses by quantitative reverse transcription polymerase chain reaction (qRT-PCR, performed by Quintiles/Expression Analysis, Durham, NC)89. Standard TaqManTM Assays (Applied Biosystems/ThermoFisher Scientific, Foster City, CA) were used to assess the expression of 93 genes selected based on their selectivity and sensitivity to important hepatic receptors known to be modulated by environmental chemicals; importance in human hepatocyte functionality; and hepatotoxicity. […]

| SMILES | outcome |
| --- | --- |
| COc1cc(-c2ccc(N)c(OC)c2)ccc1N | inactive |
| CC(C)(C)CC(C)(C)c1ccc(O)cc1 | inactive |
| CC(=O)[O][Hg][c]1ccccc1 | inactive |
| CCC(=O)C(CC(C)N(C)C)(c1ccccc1)c1ccccc1 (centres undefined) | inactive |
| CC(C)(C)c1cc(O)ccc1O | inactive |
| ClCC(Cl)CCl | inactive |
| O=C(O)C(F)(F)C(F)(F)C(F)(F)C(F)(F)C(F)(F)C(F)(F)F | inactive |
| O=[N+]([O-])c1ccc(O)c([N+](=O)[O-])c1 | inactive |
| O=c1[nH]c(=O)[nH]c(=O)[nH]1 | inactive |
| O=C(O)C(F)(F)C(F)(F)C(F)(F)C(F)(F)C(F)(F)C(F)(F)C(F)(F)C(F)(F)C(F)(F)C(F)(F)F | inactive |
| C=CC(=O)OCCCCCC(C)C | inactive |
| CCC(C)(C)c1ccc(O)c(C(C)(C)CC)c1 | inactive |
| Oc1cccc2cccnc12 | inactive |
| CC12CC1(C)C(=O)N(c1cc(Cl)cc(Cl)c1)C2=O (centres undefined) | inactive |
| Cn1sc(Cl)cc1=O | inactive |
| O=C(O)C(Cl)(Cl)Cl | inactive |
| CCN1CCC2(CC1)COc1cc3c(cc12)N(C(=O)c1ccc(-c2ccc(-c4nnc(C)o4)cc2C)cc1)CC3 | inactive |
| CN(C)N=O | inactive |
| C[C@]12CCC(=O)C[C@@H]1CC[C@@H]1[C@@H]2CC[C@]2(C)[C@@H](O)CC[C@@H]12 | inactive |
| CCCCCCCCc1ccc(O)cc1 | inactive |
| CCOP(=S)(OCC)Oc1nc(Cl)c(Cl)cc1Cl | inactive |
| O=C(Nc1ccc2[nH]ccc2c1)c1cc2cc(F)ccc2n1Cc1cccc(F)c1 | inactive |
| C=C(C)C(=O)[O][Sn]([CH2]CCC)([CH2]CCC)[CH2]CCC | inactive |
| Cc1ccccc1N | inactive |
| NC(=O)O | inactive |
| O=C1C2(Cl)C3(Cl)C4(Cl)C(Cl)(Cl)C5(Cl)C3(Cl)C1(Cl)C5(Cl)C24Cl (centres undefined) | inactive |
| CC(C)(OO)c1ccccc1 | inactive |
| CC(C)(c1ccccc1)c1ccc(O)c(C(C)(C)c2ccccc2)c1 | inactive |
| ClC1(Cl)C2(Cl)C3(Cl)C4(Cl)C(Cl)(Cl)C5(Cl)C3(Cl)C1(Cl)C5(Cl)C24Cl (centres undefined) | inactive |
